Holding throughout (assay): DAPPL (digital affinity profiling via proximity ligation, sequencing); 10 mM Tris-HCl pH 7.5, 50 mM NaCl, 1 mM DTT, 4% glycerol, room temperature, 30 min; GST-TFs on glutathione beads, 16-mer random dsDNA library, 0.1% formaldehyde crosslink after washing; high values mean tight binding
Common to all, as to details: protein: recombinant; tags: N-terminal GST; dsDNA, one strand shown

One assay concerns the target T1, FLI1 (Homo sapiens, UniProt Q01543 1-452).
T1 sequence: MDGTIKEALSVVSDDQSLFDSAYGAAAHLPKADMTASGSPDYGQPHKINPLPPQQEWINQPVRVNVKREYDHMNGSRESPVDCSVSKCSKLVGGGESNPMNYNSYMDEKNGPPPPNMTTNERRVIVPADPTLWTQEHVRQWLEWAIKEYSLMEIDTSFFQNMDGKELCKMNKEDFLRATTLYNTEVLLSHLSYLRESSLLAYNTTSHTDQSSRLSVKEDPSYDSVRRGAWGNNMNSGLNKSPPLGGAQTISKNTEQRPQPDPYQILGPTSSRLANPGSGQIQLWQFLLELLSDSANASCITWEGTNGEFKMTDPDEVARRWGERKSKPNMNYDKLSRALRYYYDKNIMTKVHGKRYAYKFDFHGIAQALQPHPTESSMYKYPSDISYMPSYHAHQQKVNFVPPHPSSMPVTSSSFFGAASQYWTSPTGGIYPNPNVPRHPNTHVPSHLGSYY
An outline of the steps:
(§1)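 Pools of DNA-barcoded human transcription factors, expressed in yeast as GST fusions on glutathione beads and combined with a tag-only sample, were incubated with 200 nmole of a 16-mer random double-stranded DNA library. Incubation took 30 min at room temperature in Tris/NaCl/DTT/glycerol buffer and was followed by washing, 0.1% formaldehyde crosslinking, proximity ligation (BsaI/T4 ligase, 1 h, 37 °C), PCR amplification and sequencing on an Illumina NextSeq500. Binding signal is the ratio of a hexamer's read frequency for a factor to its frequency for the tag-only sample.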

In another assay the target is T2, ELK1 (Homo sapiens, UniProt P19419 1-428).
T2 sequence: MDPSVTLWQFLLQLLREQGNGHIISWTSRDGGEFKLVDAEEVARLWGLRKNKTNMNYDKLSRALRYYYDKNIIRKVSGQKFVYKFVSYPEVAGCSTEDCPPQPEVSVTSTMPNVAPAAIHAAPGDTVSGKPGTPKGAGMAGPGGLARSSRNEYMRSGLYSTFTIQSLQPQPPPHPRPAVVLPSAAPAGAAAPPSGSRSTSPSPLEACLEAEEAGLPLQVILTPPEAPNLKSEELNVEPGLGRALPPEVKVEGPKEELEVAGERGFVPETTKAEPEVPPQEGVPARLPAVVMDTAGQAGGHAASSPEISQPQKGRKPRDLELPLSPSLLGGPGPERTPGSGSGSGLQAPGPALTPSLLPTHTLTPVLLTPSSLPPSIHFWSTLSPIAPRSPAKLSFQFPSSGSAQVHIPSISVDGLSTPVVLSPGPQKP
An outline of the steps:
as §1

A further assay deals with T3, GABPA (Homo sapiens, UniProt Q06546 1-454).
T3 sequence: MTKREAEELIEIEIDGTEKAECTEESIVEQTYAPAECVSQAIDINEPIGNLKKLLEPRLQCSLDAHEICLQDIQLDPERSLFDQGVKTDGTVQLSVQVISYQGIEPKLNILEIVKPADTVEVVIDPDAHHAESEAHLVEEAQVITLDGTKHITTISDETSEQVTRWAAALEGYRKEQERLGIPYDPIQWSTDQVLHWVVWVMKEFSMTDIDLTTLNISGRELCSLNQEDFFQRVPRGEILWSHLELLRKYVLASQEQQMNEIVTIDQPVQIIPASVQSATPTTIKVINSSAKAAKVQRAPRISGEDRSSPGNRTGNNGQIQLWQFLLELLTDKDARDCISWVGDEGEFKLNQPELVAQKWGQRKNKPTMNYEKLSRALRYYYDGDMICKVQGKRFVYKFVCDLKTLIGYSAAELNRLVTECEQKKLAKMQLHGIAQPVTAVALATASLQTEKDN
An outline of the steps: as §1

For another assay, the target named is T4, ERG (Homo sapiens, UniProt P11308 1-479).
T4 sequence: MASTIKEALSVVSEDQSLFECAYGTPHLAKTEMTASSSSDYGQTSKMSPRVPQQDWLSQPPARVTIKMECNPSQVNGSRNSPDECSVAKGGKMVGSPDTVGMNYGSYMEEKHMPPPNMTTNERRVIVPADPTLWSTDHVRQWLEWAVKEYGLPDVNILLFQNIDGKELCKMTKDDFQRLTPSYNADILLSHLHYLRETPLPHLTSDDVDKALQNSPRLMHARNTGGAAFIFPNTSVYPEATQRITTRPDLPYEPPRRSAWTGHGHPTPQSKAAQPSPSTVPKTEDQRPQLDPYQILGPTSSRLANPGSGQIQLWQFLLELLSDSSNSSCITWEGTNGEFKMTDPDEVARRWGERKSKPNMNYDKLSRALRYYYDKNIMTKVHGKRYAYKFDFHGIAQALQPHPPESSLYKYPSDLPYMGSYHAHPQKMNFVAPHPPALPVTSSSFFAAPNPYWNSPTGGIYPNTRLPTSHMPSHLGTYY
The essentials:
as §1

The target of the next assay is ELF1 (Homo sapiens, UniProt P32519 1-619). The essentials: as §1
A further assay addresses T5, EHF (Homo sapiens, UniProt Q9NZC4 1-300).
T5 sequence: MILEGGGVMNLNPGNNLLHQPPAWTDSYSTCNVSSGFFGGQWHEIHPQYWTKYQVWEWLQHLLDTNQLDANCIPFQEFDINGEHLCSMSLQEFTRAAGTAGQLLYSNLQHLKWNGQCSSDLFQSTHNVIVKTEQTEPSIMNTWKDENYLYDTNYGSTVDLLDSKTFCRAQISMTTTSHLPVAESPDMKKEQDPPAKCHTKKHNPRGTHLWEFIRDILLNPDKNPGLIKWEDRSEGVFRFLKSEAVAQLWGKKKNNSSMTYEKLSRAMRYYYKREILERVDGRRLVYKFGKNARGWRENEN
The essentials: as §1

The next assay deals with SPI1 (Homo sapiens, UniProt P17947 1-270). An outline of the steps:
as §1

A further assay addresses SPIB (Homo sapiens, UniProt Q01892 1-262). An outline of the steps:
as §1

Another assay has as its target T6, FEV (Homo sapiens, UniProt Q99581 1-238).
T6 sequence: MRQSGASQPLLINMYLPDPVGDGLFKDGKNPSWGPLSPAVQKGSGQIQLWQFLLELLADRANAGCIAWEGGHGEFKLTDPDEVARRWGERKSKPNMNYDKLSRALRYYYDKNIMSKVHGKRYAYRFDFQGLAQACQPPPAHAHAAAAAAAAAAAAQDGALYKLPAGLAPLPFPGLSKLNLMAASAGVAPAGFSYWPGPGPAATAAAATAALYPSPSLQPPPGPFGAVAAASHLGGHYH
An outline of the steps:
as §1

A further assay addresses ETV5 (Homo sapiens, UniProt P41161 1-510). An outline of the steps:
as §1

A further assay deals with T7, SPIC (Homo sapiens, UniProt Q8N5J4 1-248).
T7 sequence: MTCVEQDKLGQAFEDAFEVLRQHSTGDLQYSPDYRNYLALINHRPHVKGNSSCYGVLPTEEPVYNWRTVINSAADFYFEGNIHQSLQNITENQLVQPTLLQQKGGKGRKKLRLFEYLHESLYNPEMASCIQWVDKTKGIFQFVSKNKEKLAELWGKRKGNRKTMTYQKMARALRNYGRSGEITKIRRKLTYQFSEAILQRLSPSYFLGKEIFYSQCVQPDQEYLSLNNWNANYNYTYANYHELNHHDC
An outline of the steps:
as §1

A further assay addresses ELF4 (Homo sapiens, UniProt Q99607 1-663). The essentials: as §1
Another assay has as its target ETV1 (Homo sapiens, UniProt P50549 1-477). An outline of the steps: as §1
The target in the next assay is T8, ERF (Homo sapiens, UniProt P50548 1-548).
T8 sequence: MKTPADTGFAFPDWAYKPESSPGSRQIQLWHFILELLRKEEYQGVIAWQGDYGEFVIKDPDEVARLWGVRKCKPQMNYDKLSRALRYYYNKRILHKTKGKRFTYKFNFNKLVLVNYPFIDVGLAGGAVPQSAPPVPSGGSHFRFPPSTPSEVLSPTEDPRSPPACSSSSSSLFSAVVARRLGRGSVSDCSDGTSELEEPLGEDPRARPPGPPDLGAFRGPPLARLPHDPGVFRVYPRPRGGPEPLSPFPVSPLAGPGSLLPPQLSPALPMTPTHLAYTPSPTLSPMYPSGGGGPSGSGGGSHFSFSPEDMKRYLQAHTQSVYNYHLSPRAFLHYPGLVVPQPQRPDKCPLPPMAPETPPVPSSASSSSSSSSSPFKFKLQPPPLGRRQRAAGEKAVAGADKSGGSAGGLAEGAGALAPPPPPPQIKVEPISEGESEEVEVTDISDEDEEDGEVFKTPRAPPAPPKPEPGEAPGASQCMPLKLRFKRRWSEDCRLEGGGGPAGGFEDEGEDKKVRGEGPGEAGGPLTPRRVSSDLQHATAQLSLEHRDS
An outline of the steps:
as §1

The target of a further assay is T9, ETS2 (Homo sapiens, UniProt P15036 1-469).
T9 sequence: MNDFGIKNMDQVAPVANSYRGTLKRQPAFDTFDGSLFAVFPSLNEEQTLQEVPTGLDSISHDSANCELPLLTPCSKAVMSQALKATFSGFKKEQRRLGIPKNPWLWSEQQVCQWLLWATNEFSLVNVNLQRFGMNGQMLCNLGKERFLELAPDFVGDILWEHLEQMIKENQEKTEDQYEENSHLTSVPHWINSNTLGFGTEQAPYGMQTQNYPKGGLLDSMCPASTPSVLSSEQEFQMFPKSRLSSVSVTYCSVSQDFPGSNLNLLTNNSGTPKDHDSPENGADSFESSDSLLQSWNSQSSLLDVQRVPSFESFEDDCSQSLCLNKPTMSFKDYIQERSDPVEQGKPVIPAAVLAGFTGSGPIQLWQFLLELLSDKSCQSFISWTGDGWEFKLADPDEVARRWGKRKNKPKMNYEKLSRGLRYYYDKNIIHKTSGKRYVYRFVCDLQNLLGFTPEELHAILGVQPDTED
The essentials:
as §1

A further assay deals with T10, SPDEF (Homo sapiens, UniProt O95238 1-335).
T10 sequence: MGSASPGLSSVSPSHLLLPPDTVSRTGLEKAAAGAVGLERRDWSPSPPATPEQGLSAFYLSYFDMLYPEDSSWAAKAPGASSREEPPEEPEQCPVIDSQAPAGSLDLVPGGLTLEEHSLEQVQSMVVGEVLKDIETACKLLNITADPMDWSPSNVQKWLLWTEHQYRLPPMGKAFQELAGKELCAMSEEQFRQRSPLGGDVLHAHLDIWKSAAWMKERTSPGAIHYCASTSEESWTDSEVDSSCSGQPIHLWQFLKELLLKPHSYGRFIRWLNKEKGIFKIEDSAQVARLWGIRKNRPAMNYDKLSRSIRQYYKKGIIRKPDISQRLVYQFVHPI
An outline of the steps: as §1

The next assay has as its target T11, ELF5 (Homo sapiens, UniProt Q9UKW6-2 1-255).
T11 sequence: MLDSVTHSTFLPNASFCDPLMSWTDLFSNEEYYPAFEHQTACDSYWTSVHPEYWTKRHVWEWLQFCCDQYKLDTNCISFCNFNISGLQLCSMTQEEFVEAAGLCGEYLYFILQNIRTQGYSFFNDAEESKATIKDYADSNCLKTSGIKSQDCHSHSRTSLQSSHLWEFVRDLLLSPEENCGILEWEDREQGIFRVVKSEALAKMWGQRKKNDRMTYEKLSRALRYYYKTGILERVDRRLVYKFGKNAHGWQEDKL
The essentials: as §1

In another assay the target is T12, ETV3 (Homo sapiens, UniProt P41162-2 1-143).
T12 sequence: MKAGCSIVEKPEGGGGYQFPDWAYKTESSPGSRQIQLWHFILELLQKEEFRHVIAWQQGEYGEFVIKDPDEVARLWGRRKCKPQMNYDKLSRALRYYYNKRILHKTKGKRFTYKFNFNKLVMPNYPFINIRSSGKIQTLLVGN
The essentials:
as §1

The next assay addresses ETV6 (Homo sapiens, UniProt P41212 1-452). An outline of the steps:
as §1

Chain of SPIB (Q01892 whole entry): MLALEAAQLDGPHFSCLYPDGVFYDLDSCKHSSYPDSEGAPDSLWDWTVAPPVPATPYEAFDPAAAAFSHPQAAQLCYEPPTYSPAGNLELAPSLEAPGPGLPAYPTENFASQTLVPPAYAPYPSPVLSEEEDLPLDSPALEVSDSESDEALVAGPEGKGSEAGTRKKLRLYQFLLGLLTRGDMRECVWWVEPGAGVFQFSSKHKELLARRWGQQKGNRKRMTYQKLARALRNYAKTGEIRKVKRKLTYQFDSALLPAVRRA
Chain of ETV6 (P41212 whole entry): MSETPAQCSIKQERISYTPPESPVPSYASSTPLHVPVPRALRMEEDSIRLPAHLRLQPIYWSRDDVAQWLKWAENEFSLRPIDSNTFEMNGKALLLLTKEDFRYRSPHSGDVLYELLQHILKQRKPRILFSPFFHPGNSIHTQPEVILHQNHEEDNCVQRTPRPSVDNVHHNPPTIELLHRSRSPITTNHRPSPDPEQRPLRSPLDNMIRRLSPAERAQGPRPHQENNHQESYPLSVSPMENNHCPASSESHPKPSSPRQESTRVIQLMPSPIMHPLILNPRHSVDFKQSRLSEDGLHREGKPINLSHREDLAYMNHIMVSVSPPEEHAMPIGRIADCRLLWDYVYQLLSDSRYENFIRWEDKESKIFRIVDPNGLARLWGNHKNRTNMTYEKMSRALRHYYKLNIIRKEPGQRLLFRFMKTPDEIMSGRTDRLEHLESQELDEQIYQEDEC
Chain of ELF1 (P32519 whole entry): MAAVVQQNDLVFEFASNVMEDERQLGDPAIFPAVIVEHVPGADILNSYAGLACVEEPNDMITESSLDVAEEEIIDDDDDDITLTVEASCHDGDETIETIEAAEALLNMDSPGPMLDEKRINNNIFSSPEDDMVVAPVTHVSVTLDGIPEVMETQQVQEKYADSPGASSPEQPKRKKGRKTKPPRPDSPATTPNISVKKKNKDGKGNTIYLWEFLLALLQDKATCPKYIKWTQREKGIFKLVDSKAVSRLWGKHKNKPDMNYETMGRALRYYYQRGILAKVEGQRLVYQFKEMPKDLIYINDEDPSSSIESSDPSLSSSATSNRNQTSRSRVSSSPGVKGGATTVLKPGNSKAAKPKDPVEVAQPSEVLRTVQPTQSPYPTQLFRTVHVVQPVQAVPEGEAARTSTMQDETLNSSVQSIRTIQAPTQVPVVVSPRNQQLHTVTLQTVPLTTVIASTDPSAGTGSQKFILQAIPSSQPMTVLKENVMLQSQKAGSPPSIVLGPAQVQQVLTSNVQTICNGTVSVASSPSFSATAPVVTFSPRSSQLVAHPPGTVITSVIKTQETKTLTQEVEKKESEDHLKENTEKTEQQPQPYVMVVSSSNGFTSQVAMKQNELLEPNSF
Chain of ELF4 (Q99607 whole entry): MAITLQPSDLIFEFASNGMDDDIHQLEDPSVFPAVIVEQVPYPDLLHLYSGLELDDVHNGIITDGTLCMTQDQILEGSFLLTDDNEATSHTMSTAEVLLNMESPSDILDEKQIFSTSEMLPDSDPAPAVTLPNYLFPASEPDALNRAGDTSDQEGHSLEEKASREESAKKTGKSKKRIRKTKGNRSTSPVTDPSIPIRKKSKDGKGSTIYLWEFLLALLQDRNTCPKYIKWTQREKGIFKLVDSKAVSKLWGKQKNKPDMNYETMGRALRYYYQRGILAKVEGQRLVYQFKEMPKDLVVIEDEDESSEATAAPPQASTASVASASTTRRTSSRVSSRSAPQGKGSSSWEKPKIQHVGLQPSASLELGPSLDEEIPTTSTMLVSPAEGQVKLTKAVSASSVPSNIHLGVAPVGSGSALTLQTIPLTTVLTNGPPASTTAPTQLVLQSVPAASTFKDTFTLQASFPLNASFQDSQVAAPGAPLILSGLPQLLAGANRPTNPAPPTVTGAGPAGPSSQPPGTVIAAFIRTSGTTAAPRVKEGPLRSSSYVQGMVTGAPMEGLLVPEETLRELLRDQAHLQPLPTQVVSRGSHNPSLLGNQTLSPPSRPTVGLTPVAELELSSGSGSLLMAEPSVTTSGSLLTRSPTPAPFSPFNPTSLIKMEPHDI
Chain of ETV1 (P50549 whole entry): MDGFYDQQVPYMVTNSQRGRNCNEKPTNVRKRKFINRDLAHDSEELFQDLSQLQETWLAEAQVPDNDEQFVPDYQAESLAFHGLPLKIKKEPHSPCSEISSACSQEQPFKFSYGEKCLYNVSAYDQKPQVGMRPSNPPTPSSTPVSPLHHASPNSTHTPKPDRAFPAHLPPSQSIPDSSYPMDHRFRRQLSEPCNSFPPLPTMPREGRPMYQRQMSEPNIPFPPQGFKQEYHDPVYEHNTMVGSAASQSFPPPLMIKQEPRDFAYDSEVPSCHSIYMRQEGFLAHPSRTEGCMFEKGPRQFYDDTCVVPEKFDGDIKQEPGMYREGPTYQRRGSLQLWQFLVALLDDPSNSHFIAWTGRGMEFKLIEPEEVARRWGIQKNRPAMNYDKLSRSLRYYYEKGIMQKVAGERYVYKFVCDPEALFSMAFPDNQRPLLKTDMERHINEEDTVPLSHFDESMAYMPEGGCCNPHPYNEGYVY
Chain of ETV5 (P41161 whole entry): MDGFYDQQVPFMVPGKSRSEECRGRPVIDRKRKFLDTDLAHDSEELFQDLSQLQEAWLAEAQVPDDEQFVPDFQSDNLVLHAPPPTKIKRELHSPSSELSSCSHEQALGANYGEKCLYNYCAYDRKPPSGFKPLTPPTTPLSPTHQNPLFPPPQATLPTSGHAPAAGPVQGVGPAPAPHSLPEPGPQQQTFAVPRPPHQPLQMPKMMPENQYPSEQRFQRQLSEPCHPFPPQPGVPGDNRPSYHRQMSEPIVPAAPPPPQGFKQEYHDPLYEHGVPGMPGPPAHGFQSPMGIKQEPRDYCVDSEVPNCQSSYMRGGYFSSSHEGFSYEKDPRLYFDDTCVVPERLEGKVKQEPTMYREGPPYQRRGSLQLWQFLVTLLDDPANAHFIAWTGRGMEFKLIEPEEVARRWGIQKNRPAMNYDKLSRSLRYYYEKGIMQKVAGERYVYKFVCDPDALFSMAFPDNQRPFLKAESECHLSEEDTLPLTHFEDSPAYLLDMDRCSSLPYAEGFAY

Take ATGCCG: the binding signal is 1.12 fold enrichment (6-mer frequency, TF over GST control) in the assay with FLI1; 1.13 fold enrichment (6-mer frequency, TF over GST control) with ELK1; 1.09 fold enrichment (6-mer frequency, TF over GST control) with GABPA; 1.12 fold enrichment (6-mer frequency, TF over GST control) in the assay with ERG; 1.09 fold enrichment (6-mer frequency, TF over GST control) with ELF1; 1.16 fold enrichment (6-mer frequency, TF over GST control) with EHF. Also, the binding signal with SPI1 is 1.13 fold enrichment (6-mer frequency, TF over GST control); with SPIB, 1.17 fold enrichment (6-mer frequency, TF over GST control); with FEV, 1.16 fold enrichment (6-mer frequency, TF over GST control); with ETV5, 1.15 fold enrichment (6-mer frequency, TF over GST control); with SPIC it was 1.17 fold enrichment (6-mer frequency, TF over GST control); in the assay with ELF4, 1.19 fold enrichment (6-mer frequency, TF over GST control). Moreover, the binding signal was 1.11 fold enrichment (6-mer frequency, TF over GST control) in the assay with ETV1; 1.01 fold enrichment (6-mer frequency, TF over GST control) with ERF; 1.08 fold enrichment (6-mer frequency, TF over GST control) with ETS2; 1.13 fold enrichment (6-mer frequency, TF over GST control) with SPDEF; 1.13 fold enrichment (6-mer frequency, TF over GST control) with ELF5; 1.24 fold enrichment (6-mer frequency, TF over GST control) in the assay with ETV3. The binding signal with ETV6 is 1.15 fold enrichment (6-mer frequency, TF over GST control).

These data come from article PMC7862700, “An all-to-all approach to the identification of sequence-specific readers for epigenetic DNA modifications on cytosine”.
